This is part of a sample that, as a whole, favours compounds with a hit. Of some 79,000 tested, about 15% had one in any assay. Active and inactive are the calls of the source. No stated cut-off is given here; in the data, active means growth inhibition above about 70%; inactive means the rest.
What was measured:
[1] = NCI Yeast Anticancer Drug Screen. Data for the rad52 strain (AID 147);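 further: 0% = growth of vehicle-treated control cultures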; conditions: S. cerevisiae rad52 mutant growth inhibition, stronger effect = higher value
Summary of the method: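 DNA repair-defective yeast; compound exposure; growth scored against vehicle controls.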

[2] = NCI Yeast Anticancer Drug Screen. Data for the wt1 strain (AID 149);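 further: 0% = growth of vehicle-treated wt1 cultures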; conditions: S. cerevisiae wt1 strain (SPY 50644) growth inhibition, stronger effect = higher value
Summary of the method: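 Growth inhibition read against vehicle controls after compound exposure of the wt1 yeast strain.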

[3] = NCI Yeast Anticancer Drug Screen. Data for the rad50EPP+ strain (AID 151);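 further: 0% = growth of vehicle-treated control cultures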; conditions: S. cerevisiae rad50 mutant strain, stronger effect = higher value
Summary of the method: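 rad50EPP+ yeast treated with test compounds. Readout: growth vs vehicle control.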

[4] = NCI Yeast Anticancer Drug Screen. Data for the mgt1 strain (AID 153); conditions: S. cerevisiae mgt1 mutant growth inhibition, stronger effect = higher value
Summary of the method: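 Growth inhibition relative to vehicle controls was scored for the mgt1 yeast strain after compound exposure.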

[5] = NCI Yeast Anticancer Drug Screen. Data for the rad50 strain (AID 155);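 further: 0% = growth of vehicle-only cultures of the same strain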; conditions: S. cerevisiae rad50 strain growth inhibition, stronger effect = higher value
Summary of the method: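 Readout: growth inhibition relative to vehicle-treated cultures. Compound exposure was carried out in a genetically defined yeast strain deficient in DNA damage repair.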

[6] = NCI Yeast Anticancer Drug Screen. Data for the mec2-1 strain (AID 157); conditions: S. cerevisiae mec2-1 strain, stronger effect = higher value
Summary of the method: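 Growth inhibition is read against vehicle-treated controls after compound exposure of the mec2-1 yeast strain, which is defective in DNA damage repair or cell cycle control.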

[7] = NCI Yeast Anticancer Drug Screen. Data for the rad14 strain (AID 159);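 further: 0% = growth of vehicle-treated control cultures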; conditions: S. cerevisiae rad14 strain growth inhibition, stronger effect = higher value
Summary of the method: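 Growth inhibition vs vehicle controls; genetically altered yeast strain (DNA damage repair defect) treated with test compounds.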

[8] = NCI Yeast Anticancer Drug Screen. Data for the sgs1 mgt1 strain (AID 161);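 further: 0% = growth of cultures given vehicle only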; conditions: S. cerevisiae sgs1 mgt1 strain, stronger effect = higher value
Summary of the method: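 This yeast growth screen uses a strain with defined DNA-repair lesions; compound-treated growth is compared with vehicle-treated growth.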

[9] = NCI Yeast Anticancer Drug Screen. Data for the CLN2oe strain (AID 163);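 further: 0% = growth of vehicle-only control cultures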; conditions: S. cerevisiae CLN2oe strain, stronger effect = higher value
Summary of the method: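 Compound-treated yeast; growth vs vehicle ctrl = % inhibition. Genetically altered strain (cell-cycle control).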

[10] = NCI Yeast Anticancer Drug Screen. Data for the cln2 rad14 strain (AID 165);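 further: 0% = growth equal to vehicle treated cultures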; conditions: S. cerevisiae cln2 rad14 strain, stronger effect = higher value
Summary of the method: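 Growth inhibition, relative to vehicle-treated controls, is the read-out. The test organism is a yeast strain with defined genetic alterations, cln2 rad14.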

[11] = NCI Yeast Anticancer Drug Screen. Data for the bub3 strain (AID 167); conditions: S. cerevisiae bub3 mutant strain, stronger effect = higher value
Summary of the method: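 Readout: yeast growth inhibition, expressed relative to vehicle-only wells. The test organism is a mutant strain from a panel with lesions in DNA repair or checkpoint genes.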

[12] = NCI Yeast Anticancer Drug Screen. Data for the wt2 strain (AID 169);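 further: 0% = growth of vehicle-treated yeast cultures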; conditions: S. cerevisiae wt2 strain growth inhibition, stronger effect = higher value
Summary of the method: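 Compound exposure of yeast; growth compared with vehicle controls; inhibition reported.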

[13] = NCI Yeast Anticancer Drug Screen. Data for the mlh1 strain (AID 171);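 further: 0% = growth of vehicle-treated control cultures of the same strain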; conditions: S. cerevisiae mlh1 strain growth inhibition, stronger effect = higher value
Summary of the method: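 Compounds are applied to a genetically altered yeast strain, and its growth is compared with that of vehicle-treated cultures to give percent inhibition.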

[14] = NCI Yeast Anticancer Drug Screen. Data for the sgs1 strain (AID 173);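 further: 0% = growth of vehicle-only control cultures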; conditions: S. cerevisiae sgs1 mutant, stronger effect = higher value
Summary of the method: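 Compounds applied to genetically altered yeast; growth compared with vehicle-treated cultures to give % inhibition.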

[15] = NCI Yeast Anticancer Drug Screen. Data for the mlh1 rad18 strain (AID 175); conditions: S. cerevisiae mlh1 rad18 strain growth inhibition, stronger effect = higher value
Summary of the method: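 Cells of a genetically altered yeast strain, deficient in DNA damage repair, were treated with compound. Their growth was then compared with that of vehicle-treated cultures to give inhibition.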

[16] = NCI Yeast Anticancer Drug Screen. Data for the rad18 strain (AID 177); conditions: S. cerevisiae rad18 mutant growth inhibition, stronger effect = higher value
Summary of the method: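 Compounds are applied to a repair-deficient yeast strain, and growth is compared with that of vehicle-treated cultures to give percent inhibition.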

[17] = at 5.0 µM (retest, dose inferred, filed as 0.5)
[18] = at 50.0 µM (retest, dose inferred, filed as 5.0)

Measured: growth inhibition

C=C1N(C)c2ccc(Cl)cc2C1(C)C
inactive: [1]; at 1.2 µM -26% | [1]; at 3.7 µM -25% | [1]; at 11.0 µM -38% | [1]; at 33.0 µM -7% | [2]; at 1.2 µM -37% | [2]; at 3.7 µM -28% | [2]; at 11.0 µM -30% | [2]; at 33.0 µM -21% | [3]; at 1.2 µM -5% | [3]; at 3.7 µM -7% | [3]; at 11.0 µM -23% | [3]; at 33.0 µM -18% | [3]; at 100.0 µM -6% | [4]; at 1.2 µM -23% | [4]; at 3.7 µM 0% | [4]; at 11.0 µM 0% | [4]; at 33.0 µM 29% | [5]; at 1.2 µM 4% | [5]; at 3.7 µM -22% | [5]; [17] 68% | [5]; at 11.0 µM -26% | [5]; at 33.0 µM 20% | [6]; at 1.2 µM -3% | [6]; at 3.7 µM 4% | [6]; at 11.0 µM -8% | [6]; at 33.0 µM 19% | [7]; at 1.2 µM -33% | [7]; at 3.7 µM -37% | [7]; at 11.0 µM -23% | [7]; at 33.0 µM 12% | [8]; [17] -6% | [9]; at 1.2 µM -16% | [9]; at 3.7 µM -31% | [9]; at 11.0 µM -22% | [9]; at 33.0 µM 4% | [10]; [17] 64% | [11]; at 1.2 µM 18% | [11]; at 3.7 µM 28% | [11]; [17] -1% | [11]; at 11.0 µM 5% | [11]; at 33.0 µM 28% | [12]; at 1.2 µM -30% | [12]; at 3.7 µM -30% | [12]; at 11.0 µM -28% | [12]; at 33.0 µM -23% | [13]; at 1.2 µM -45% | [13]; at 3.7 µM -43% | [13]; at 11.0 µM -30% | [13]; at 33.0 µM 3% | [14]; at 1.2 µM -24% | [14]; at 3.7 µM -46% | [14]; at 11.0 µM -47% | [14]; at 33.0 µM 1% | [15]; [17] 57%
active: [1]; at 100.0 µM 94% | [2]; at 100.0 µM 92% | [4]; at 100.0 µM 97% | [5]; [18] 99% | [5]; at 50.0 µM 88.9% | [5]; at 100.0 µM 94% | [6]; [17] 77% | [6]; [18] 100% | [6]; at 50.0 µM 90.1% | [6]; at 100.0 µM 96% | [7]; at 100.0 µM 95% | [8]; [18] 88% | [9]; at 100.0 µM 96% | [10]; [18] 86% | [11]; [18] 93% | [11]; at 100.0 µM 97% | [12]; at 100.0 µM 94% | [13]; at 100.0 µM 94% | [14]; at 100.0 µM 92% | [15]; [18] 100% | [15]; at 50.0 µM 88.9%

CCC(C)(c1ccc(O)c(C)c1)c1ccc(O)c(C)c1
inactive: [1]; at 1.2 µM -36% | [1]; at 3.7 µM -19% | [1]; at 11.0 µM 42% | [2]; at 1.2 µM -17% | [2]; at 3.7 µM -23% | [2]; at 11.0 µM 29% | [3]; at 1.2 µM -31% | [3]; at 3.7 µM -38% | [3]; at 11.0 µM -43% | [3]; at 33.0 µM -41% | [3]; at 100.0 µM 12% | [4]; at 1.2 µM -49% | [4]; at 3.7 µM -39% | [4]; at 11.0 µM 14% | [5]; at 1.2 µM -30% | [5]; at 3.7 µM -28% | [5]; [17] 40% | [5]; at 11.0 µM 52% | [6]; at 1.2 µM -66% | [6]; at 3.7 µM -45% | [6]; [17] 42% | [6]; at 11.0 µM 43% | [8]; [17] -3% | [9]; at 1.2 µM -36% | [9]; at 3.7 µM -28% | [9]; at 11.0 µM 45% | [11]; at 1.2 µM -27% | [11]; at 3.7 µM -13% | [11]; [17] 13% | [11]; at 11.0 µM 47% | [12]; at 1.2 µM -33% | [12]; at 3.7 µM -31% | [12]; at 11.0 µM 45% | [13]; at 1.2 µM -45% | [13]; at 3.7 µM -43% | [13]; at 11.0 µM 42% | [14]; at 1.2 µM -32% | [14]; at 3.7 µM -25% | [14]; at 11.0 µM 39% | [15]; [17] 30% | [16]; at 1.2 µM -55% | [16]; at 3.7 µM -38% | [16]; at 11.0 µM 30%
active: [1]; at 33.0 µM 98% | [1]; at 100.0 µM 98% | [2]; at 33.0 µM 98% | [2]; at 100.0 µM 99% | [4]; at 33.0 µM 97% | [4]; at 100.0 µM 99% | [5]; at 33.0 µM 97% | [5]; [18] 87% | [5]; at 50.0 µM 92% | [5]; at 100.0 µM 97% | [6]; at 33.0 µM 98% | [6]; [18] 90% | [6]; at 50.0 µM 93.3% | [6]; at 100.0 µM 98% | [8]; [18] 98% | [8]; at 50.0 µM 93.8% | [9]; at 33.0 µM 97% | [9]; at 100.0 µM 98% | [10]; [17] 81% | [10]; [18] 100% | [10]; at 50.0 µM 92.7% | [11]; at 33.0 µM 97% | [11]; [18] 99% | [11]; at 50.0 µM 92.2% | [11]; at 100.0 µM 98% | [12]; at 33.0 µM 98% | [12]; at 100.0 µM 99% | [13]; at 33.0 µM 91% | [13]; at 100.0 µM 98% | [14]; at 33.0 µM 97% | [14]; at 100.0 µM 98% | [15]; [18] 91% | [15]; at 50.0 µM 92.2% | [16]; at 33.0 µM 97% | [16]; at 100.0 µM 98%

Source: PubChem BioAssay (NCI)
